# Assay results as given in PubChem BioAssay (NCATS).
# Records with an inconclusive call do not appear. Where a call stands in place of a potency, no number is given. Activity calls are given as the source filed them. The call rests on the fitted dose curve; in most records, active means well fitted curve in the direction sought with a large enough effect; inconclusive means small, poorly fitted or top-dose-only effect, or another doubt; inactive means no such curve, though single readings can be large; an effect the other way counts as inactive or inconclusive.
# Test system: not listed separately
# Experiment: qHTS for Inhibitors of Cell Surface uPA Generation: Validation Assay (AID 493164);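 further: RAW 264.7 macrophage cells exposed to compound for 18 h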
# Settings: mouse cells, plasminogen activation; series mostly up to 38.3 µM
# How it was run: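 RAW 264.7, 4000 cells/well, o/n plating; cpd 7-pt 1:5 dilution 2.45 nM–38.3 uM final; 18 h, 37 C/5% CO2; ATP-Lite, 5 s luminescence exposure.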
row,Compound,outcome
1,O=C(O)/C=C/C(O)c1ccc(Cl)cc1 (centres undefined),inactive
2,C[C@@H](CN1CCC(Cc2ccccc2)CC1)[C@@H](O)c1ccc(O)cc1,inactive
3,NC(=O)C(=O)O,inactive
4,CNCC[C@H](Oc1ccc(C(F)(F)F)cc1)c1ccccc1,inactive
5,CC(=O)SCC[N+](C)(C)C,inactive
6,CN1[C@@H](CC(=O)c2ccccc2)CCC[C@H]1C[C@H](O)c1ccccc1,inactive
7,CN1C2CCC1CC(OC(=O)C(O)c1ccccc1)C2 (centres undefined),inactive
8,Cc1ccc(C(=O)O[C@H](C(=O)O)[C@@H](OC(=O)c2ccc(C)cc2)C(=O)O)cc1 (tested in a mixture with another compound),inactive
9,O=Nc1ccc2oc(=O)ccc2c1,inactive
10,N=C(N)SCCc1ccc(CCSC(=N)N)cc1,inactive
11,C=CC(N)CCC(=O)O (centres undefined),inactive
12,CCCCCCCCCCCCCCCCCCNC(=O)OCC(COP(=O)([O-])OCC[n+]1ccsc1)OC (centres undefined),inactive
13,COc1cccc(OC)c1OCCNCC1COc2ccccc2O1 (centres undefined),inactive
14,CC(C)NC[C@H](O)COc1cccc2[nH]ccc12,inactive
15,CCC1C(=O)OCC1Cc1cncn1C (centres undefined),inactive
16,NC(CCCP(=O)(O)O)C(=O)O (centres undefined),inactive
17,Cc1ccccc1CNc1ncnc2c1ncn2C1OC(CO)C(O)C1O (centres undefined),inactive

row,Compound,outcome
1,O=C(O)c1cc(=O)c2ccccc2[nH]1,inactive
2,O=C(O)CC[C@@H](C(=O)O)N1C(=O)c2ccccc2C1=O,inactive
3,N=c1ccn2c(n1)O[C@H]1[C@H](O)[C@@H](CO)O[C@H]12,inactive
4,CC(C)(C=O)Cc1cc(C(C)(C)C)c(O)c(C(C)(C)C)c1,inactive
5,CC1OC1P(=O)(O)O (centres undefined),inactive
6,CCCCC/C=C\CC(O)/C=C/c1cccc(CC(O)CCCCO)n1 (centres undefined),inactive
7,O=c1[nH]c2cc([N+](=O)[O-])c([N+](=O)[O-])cc2[nH]c1=O,inactive
8,CN(C)c1nc2c(Br)c(Br)c(Br)c(Br)c2[nH]1,inactive
9,NCCNC(=O)c1ncsc1-c1cccc(F)c1,inactive
10,CCCCCCCCCCCCCCCC(=O)OC(CC(=O)O)C[N+](C)(C)C (centres undefined),inactive
11,C[N+](C)(CCCCCC[N+](C)(C)CCCN1C(=O)c2cccc3cccc(c23)C1=O)CCCN1C(=O)c2cccc3cccc(c23)C1=O,inactive
12,NCCSSCCN,inactive
13,CN(C)C(N)=NCCC[C@H](N)C(=O)O,inactive
14,Fc1ccc(C(OCCCc2cnc[nH]2)c2ccc(F)cc2)cc1,inactive
15,O=C(O)c1cc(=O)c2c(Cl)cc(Cl)cc2[nH]1,inactive
16,CN(C)CCC(c1ccc(Cl)cc1)c1ccccn1 (centres undefined),inactive

# Molecular target: Galactokinase (Homo sapiens) (UniProt P51570)
# Sequence (P51570 whole entry, looked up): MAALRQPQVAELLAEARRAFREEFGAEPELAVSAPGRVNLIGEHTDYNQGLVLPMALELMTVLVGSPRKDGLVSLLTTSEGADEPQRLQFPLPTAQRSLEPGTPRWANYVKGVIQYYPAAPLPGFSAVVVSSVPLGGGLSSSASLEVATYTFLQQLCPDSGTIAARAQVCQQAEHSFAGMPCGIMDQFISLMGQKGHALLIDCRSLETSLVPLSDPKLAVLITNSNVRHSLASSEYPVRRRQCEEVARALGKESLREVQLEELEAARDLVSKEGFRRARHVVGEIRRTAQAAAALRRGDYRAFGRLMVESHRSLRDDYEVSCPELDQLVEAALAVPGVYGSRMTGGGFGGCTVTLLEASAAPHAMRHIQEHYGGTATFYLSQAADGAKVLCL
# Experiment: qHTS Validation Assay for Inhibitors of Human Galactokinase (GALK) (AID 493189)
# Settings: purified human GALK enzyme activity, qHTS 7-point titration; series mostly up to 57.5 µM
# How it was run: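 Enzyme activity is inferred from ATP consumption: human GALK phosphorylates galactose (100 uM) using 35 uM ATP for 1 h at room temperature, and luciferase-based Kinase-Glo Plus reports unconsumed ATP.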
row,Compound,Potency
1,C[C@@H](CN1CCC(Cc2ccccc2)CC1)[C@@H](O)c1ccc(O)cc1,inactive
2,NC(=O)C(=O)O,inactive
3,CNCC[C@H](Oc1ccc(C(F)(F)F)cc1)c1ccccc1,inactive
4,CC(=O)SCC[N+](C)(C)C,inactive
5,CN1[C@@H](CC(=O)c2ccccc2)CCC[C@H]1C[C@H](O)c1ccccc1,inactive
6,CN1C2CCC1CC(OC(=O)C(O)c1ccccc1)C2 (centres undefined),inactive
7,O=Nc1ccc2oc(=O)ccc2c1,inactive
8,N=C(N)SCCc1ccc(CCSC(=N)N)cc1,inactive
9,C=CC(N)CCC(=O)O (centres undefined),inactive
10,CCCCCCCCCCCCCCCCCCNC(=O)OCC(COP(=O)([O-])OCC[n+]1ccsc1)OC (centres undefined),inactive
11,COc1cccc(OC)c1OCCNCC1COc2ccccc2O1 (centres undefined),inactive
12,CC(C)NC[C@H](O)COc1cccc2[nH]ccc12,inactive
13,NC(CCCP(=O)(O)O)C(=O)O (centres undefined),inactive
14,Cc1ccccc1CNc1ncnc2c1ncn2C1OC(CO)C(O)C1O (centres undefined),inactive
15,O=C(O)c1cc(=O)c2ccccc2[nH]1,inactive
16,O=C(O)CC[C@@H](C(=O)O)N1C(=O)c2ccccc2C1=O,inactive
17,CC(C)(C=O)Cc1cc(C(C)(C)C)c(O)c(C(C)(C)C)c1,inactive
18,CCCCC/C=C\CC(O)/C=C/c1cccc(CC(O)CCCCO)n1 (centres undefined),inactive
19,O=c1[nH]c2cc([N+](=O)[O-])c([N+](=O)[O-])cc2[nH]c1=O,inactive
20,CN(C)c1nc2c(Br)c(Br)c(Br)c(Br)c2[nH]1,inactive
21,NCCNC(=O)c1ncsc1-c1cccc(F)c1,inactive
22,CCCCCCCCCCCCCCCC(=O)OC(CC(=O)O)C[N+](C)(C)C (centres undefined),inactive
23,C[N+](C)(CCCCCC[N+](C)(C)CCCN1C(=O)c2cccc3cccc(c23)C1=O)CCCN1C(=O)c2cccc3cccc(c23)C1=O,inactive
24,NCCSSCCN,inactive
25,CN(C)C(N)=NCCC[C@H](N)C(=O)O,inactive
26,Fc1ccc(C(OCCCc2cnc[nH]2)c2ccc(F)cc2)cc1,inactive
27,O=C(O)c1cc(=O)c2c(Cl)cc(Cl)cc2[nH]1,inactive
28,CN(C)CCC(c1ccc(Cl)cc1)c1ccccn1 (centres undefined),inactive

# Test system: not listed separately
# Experiment: Validation screen for small molecules that induce DNA re-replication in SW480 colon adenocarcinoma cells (AID 504364)
# Settings: DNA re-replication phenotype (high-content imaging); series mostly up to 46.1 µM
# How it was run: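 SW480 cells seeded at 250 per well were exposed to compound or DMSO for 48 hr at 37 C, 5% CO2, then stained with Hoechst for 40 min. DNA content per nucleus was imaged (405 nm ex, 500-530 nm em).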
row,Compound,Potency
1,O=C(O)/C=C/C(O)c1ccc(Cl)cc1 (centres undefined),inactive
2,C[C@@H](CN1CCC(Cc2ccccc2)CC1)[C@@H](O)c1ccc(O)cc1,inactive
3,NC(=O)C(=O)O,inactive
4,CNCC[C@H](Oc1ccc(C(F)(F)F)cc1)c1ccccc1,inactive
5,CC(=O)SCC[N+](C)(C)C,inactive
6,CN1[C@@H](CC(=O)c2ccccc2)CCC[C@H]1C[C@H](O)c1ccccc1,inactive
7,CN1C2CCC1CC(OC(=O)C(O)c1ccccc1)C2 (centres undefined),inactive
8,Cc1ccc(C(=O)O[C@H](C(=O)O)[C@@H](OC(=O)c2ccc(C)cc2)C(=O)O)cc1 (tested in a mixture with another compound),inactive
9,N=C(N)SCCc1ccc(CCSC(=N)N)cc1,inactive
10,C=CC(N)CCC(=O)O (centres undefined),inactive
11,COc1cccc(OC)c1OCCNCC1COc2ccccc2O1 (centres undefined),inactive
12,CC(C)NC[C@H](O)COc1cccc2[nH]ccc12,inactive
13,NC(CCCP(=O)(O)O)C(=O)O (centres undefined),inactive
14,Cc1ccccc1CNc1ncnc2c1ncn2C1OC(CO)C(O)C1O (centres undefined),inactive
15,O=C(O)c1cc(=O)c2ccccc2[nH]1,inactive
16,O=C(O)CC[C@@H](C(=O)O)N1C(=O)c2ccccc2C1=O,inactive
17,CC(C)(C=O)Cc1cc(C(C)(C)C)c(O)c(C(C)(C)C)c1,inactive
18,CCCCC/C=C\CC(O)/C=C/c1cccc(CC(O)CCCCO)n1 (centres undefined),inactive
19,O=c1[nH]c2cc([N+](=O)[O-])c([N+](=O)[O-])cc2[nH]c1=O,inactive
20,O=c1[nH]c2ccccc2n1CCCN1CCN(C(c2ccccc2)c2ccccc2)CC1,inactive
21,CN(C)c1nc2c(Br)c(Br)c(Br)c(Br)c2[nH]1,inactive
22,NCCNC(=O)c1ncsc1-c1cccc(F)c1,inactive
23,C[N+](C)(CCCCCC[N+](C)(C)CCCN1C(=O)c2cccc3cccc(c23)C1=O)CCCN1C(=O)c2cccc3cccc(c23)C1=O,inactive
24,NCCSSCCN,inactive
25,CN(C)C(N)=NCCC[C@H](N)C(=O)O,inactive
26,Fc1ccc(C(OCCCc2cnc[nH]2)c2ccc(F)cc2)cc1,inactive
27,O=C(O)c1cc(=O)c2c(Cl)cc(Cl)cc2[nH]1,inactive
28,CN(C)CCC(c1ccc(Cl)cc1)c1ccccn1 (centres undefined),inactive
